# Source: PubChem BioAssay (National Center for Advancing Translational Sciences (NCATS))
# Hits are enriched below; roughly 21% of the tested compounds scored in any of these assays.
# Pf growth 96h: P. falciparum growth inhibition at 96 hour, primary screen for plastid delayed-death inhibitors; 6.9% of 320,000 active; P. falciparum luciferase reporter growth, 96 h; Potency, µM (highest dose often 28.7 µM), for inactives: top-dose activity change, negative = inhibition, hits mostly inhibitors; further: potency means the concentration at half of the fitted maximal effect; on the % scale 0 is the no-effect control and ±100 the full control effect
#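 Cell-based qHTS: luciferase-tagged P. falciparum in erythrocytes (2% hematocrit, 0.05% parasitemia final) incubated with compounds for 96 hours, 37 C, 5% CO2; luciferase detection reagent then added and luminescence measured.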
# Pf growth 48h: inhibits P. falciparum growth in the first generation, 48 h; 5.9% of 310,000 active; P. falciparum luciferase growth in erythrocytes, 48 h; AID 504832; Potency, µM (series often up to 28.7 µM), for the others: top-dose activity change, negative = inhibition, most hits filed as inhibitors; further: potency means the concentration at half of the fitted maximal effect; on the % scale 0 is the no-effect control and ±100 the full control effect
#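 Parasite viability was followed by luminescence of a genomically integrated firefly luciferase. Cultures held 0.1% parasitemia at 2% hematocrit (final), incubated under 5% CO2 at 37 C.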
# HCV inhibitor: HCV inhibition; Huh7.5.1 HCVcc-Cre infection, luciferase reporter, 44 h; Potency, µM (doses to about 41.8 µM), inactives show top-dose activity change, negative = inhibition, hits mostly inhibitors; 3.4% of 340,000 active; further: potency means the concentration at half of the fitted maximal effect; on the % scale 0 is the no-effect control and ±100 the full control effect
#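 Cells (1,000/well) were plated 4 h before compound, then infected with HCVcc-Cre virus (~0.5 moi). After 44 h further culture, infection was read as luciferase luminescence following a 15 min substrate incubation at room temperature.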
# HCMV antiviral: human cytomegalovirus inhibition; AID 1259415; activity change, negative = inhibition, % at 57.5 µM; HFF cells, HCMV-luciferase reporter, 72 h; active compounds read low; 4.5% of 410,000 active; in the data active means activity change below about -60%; inconclusive means no clear call, values can overlap the other calls; inactive means above about -39%; further: on the % scale 0 is the no-effect control and ±100 the full control effect
#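 Human foreskin fibroblasts infected with luciferase-reporter HCMV at MOI 1 PFU/cell, compounds at two doses. Luciferase measured 72 h post infection; normalized to buffer-only basal and Salinomycin (10uM) controls.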
# Shiga inhibitor: inhibitors of Shiga toxin in Vero cells; inhibition, % at 38.7 µM; Vero cells, Shiga toxin protein synthesis inhibition reporter; 9.2% of 290,000 active; in the data active means inhibition mostly above about 28%, no sharp cut-off; inactive means mostly below about 43%; further: 0% is about no effect
# Cycloheximide cs: counter-screen hit for Shiga toxin inhibitors, cycloheximide | cell reporter, cycloheximide protein synthesis inhibition counterscreen | max response, % | 12% of 300,000 active; in the data active means max response mostly above about 13%, no sharp cut-off; inactive means mostly below about 14%; further: read at 38.3 µM for the half of the compounds with a filed dose; 0% is about no effect
# Starred values were filed as active, the others as inactive; i = inactive; ? = inconclusive; nt = no result shown; ! = repeats disagree; [ ] = another dose, or the depositor's remark. Unless noted, the call rests on the fitted dose curve; in most records, active means well fitted inhibition curve with a large enough effect; inconclusive means small, poorly fitted or top-dose-only effect, or another doubt; inactive means no such curve, though single readings can be large or run the other way.
SMILES,Pf growth 96h,Pf growth 48h,HCV inhibitor,HCMV antiviral,Shiga inhibitor,Cycloheximide cs
O=C(C[n+]1cc(-c2ccc(Cl)c(Cl)c2)n2c1CCC2)OCc1ccccc1,10.9%,0.1%,4.7%,3.9,-11.3,0.8
COCCNC(=O)c1ccc(CS(=O)(=O)c2cccc(C(F)(F)F)c2)o1,?,-0.8%[0.00184 µM],19.2%,-24.9,-12.4,-3.3
COc1ccccc1[C@@H]1C(c2ccccc2)=NN(c2ccccc2)[C@H]1C(=O)N1CCOC1=O,nt,nt,4.9%,-10.8,4.8,3.1
COc1ccc(-n2ccnc2SCC(=O)Nc2ccccc2)cc1,3.6%,?,-3.6%,-29.1,-16.1,-4.0
COCCn1ccc2c(OCC(=O)NCc3ccc(F)cc3)cccc2c1=O,nt,nt,nt,5.9,nt,nt
O=C(COc1ccc([N+](=O)[O-])cc1)NNC(=O)C1COc2ccccc2O1 (stereo not given),nt,nt,nt,-3.3,nt,nt
COc1ccc(/C=C/C(=O)O)cc1S(=O)(=O)NCc1ccccc1,0.0%,73.5%,6.4%,4.0,26.3,-1.8
C=CCN(c1ccccc1OC)S(=O)(=O)c1cccc(C(=O)OCC(=O)c2c(N)n(C)c(=O)n(C)c2=O)c1,nt,nt,?,-70.5*,nt,nt
COc1cccc(/C=N/Nc2cc(Cl)nc(C)n2)c1O,14.2%,?,0.1%,54.0,54.2*,31.5*
OC[C@H]1OC(Nc2ccc(N=Nc3ccccc3)cc2)[C@@H](O)[C@@H](O)[C@@H]1O (stereo not given in full),200.3%,161.5%,14.1%,104.2,112.3*,37.1*
O=C(NC1CCCCCC1)c1ccco1,?,17.9%,4.4%,-22.8,10.3,12.1*
CCOc1ccc(NC(=O)c2cnc(N3CCCC3)nc2C)cc1,nt,nt,nt,-8.9,nt,nt
CC(=O)c1sc(NC(=O)COc2ccccc2)nc1C,39.4%,i,-12.7%,12.5,57.4*,15.3*
CN1CCN(c2ccc([N+](=O)[O-])cc2Cl)CC1,10.5%,-0.9%,4.1%,-27.5,17.0,0.9
O=C1NC(=O)N2CCSC2(Cc2ccccc2)N1 (stereo not given),nt,nt,22.1%,-98.4*,nt,nt
Cc1nc(Cl)cc(N/N=C/c2ccc(O)cc2O)n1,?,12.7%,-12.2%,150.3,27.9*,44.2*
CCN(CC)S(=O)(=O)c1ccc(C(=O)Oc2ccc3c(c2)OCO3)cc1,3.29µM*,-23.9%,11.8%,-5.6,-1.9,-1.2
CC(C)(C)c1ccc(C(=O)NCc2nnc(SCC(=O)NCC3CCCO3)o2)cc1 (stereo not given),7.5%,-3.9%,18.8%,?,-3.8,-1.0
COc1ccc(C(=O)NCCn2cc(SCC(=O)Nc3ccccc3)c3ccccc32)cc1OC,nt,nt,nt,-14.3,nt,nt
CC1C/C(=C\c2cccnc2)C(=O)/C(=C/c2cccnc2)C1 (stereo not given),44.4%,3.7µM*,?,-100.9*,-13.3,-5.8
CCOCCn1c(CN2CCN(C(c3ccccc3)c3ccccc3)CC2)nc2c1c(=O)n(C)c(=O)n2C,-10.1%,1.47µM*,8.3%,-22.7,4.7,-3.8
COc1ccc(C/C(C)=N/NC(=S)Nc2ccc(C(C)C)cc2)cc1,23.3%,8.4%,0.1%,-7.0,-6.9,9.8
CN1CCN(C(=O)Nc2cccc(Cl)c2)c2cccnc21,nt,nt,nt,-3.4,nt,nt
CC(C)n1c(=O)c(C=Nc2ccc(Cl)cc2)c(O)n(Cc2ccco2)c1=O,1.04µM*,10.4µM*,5.5%,-35.2,-3.8,-1.9
Cc1ccc2occ(/C=N/NC(=O)c3ccccc3Br)c(=O)c2c1,4.65µM*,22.9%,0.6%,nt,-19.2,-1.2
SMILES,Pf growth 96h,Pf growth 48h,HCV inhibitor,HCMV antiviral,Shiga inhibitor,Cycloheximide cs
O=C(NCC(c1cccnc1)N1CCN(Cc2ccccc2)CC1)C(=O)Nc1ccc(F)cc1 (stereo not given),nt,nt,nt,-12.8,nt,nt
Cc1ccc(C(=O)N2CCN(c3ncccn3)CC2)c(C)c1,7.1%,5.0%,10.8%,-15.9,3.1,-1.9
Cc1cc(=O)oc2cc3c(cc12)OCCN3,37.0%,42.8%,?,74.9,10.7,8.3
CCN(CC)S(=O)(=O)c1ccc(NC=C(C#N)C#N)cc1,3.7%,22.2%,5.8%,?,-8.7,0.7
CN(C)S(=O)(=O)c1cccc(NC(=S)N/N=C/c2cc(Br)ccc2O)c1,?,2.08µM*,-21.8%,-97.7*,28.3,14.1
Cc1cc(OCCn2c(CCNC(=O)C3CCCCC3)nc3ccccc32)ccc1Cl,nt,nt,nt,38.0,-9.0,-7.7
COC(=O)c1sc(N2C(=O)c3oc4ccc(C)cc4c(=O)c3C2c2ccc(O)c(OC)c2)nc1C (stereo not given),nt,nt,nt,7.7,nt,nt
O=C1C(C=NCCCn2ccnc2)=C(O)c2ccccc21,nt,nt,19.2%,-12.9,nt,nt
